Laboratory results: PubChem BioAssay
Active and inactive are the calls of the source.

Columns and labels:
[1] = biological target: Albumin (Bos taurus) (UniProt P02769); test: bovine serum albumin binders on microarray, profiling panel, artefact control for SMM control protein annotation, biochemical, small-molecule microarray, Alexa647 label, 635/667 nm fluorescence (AID 1118); details: BSA-A647 binding, fluorescence 635 nm, higher = more signal;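 further: score merges 667 nm emission intensity and signal-to-noise per printed compound spot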
Chain of Albumin (Bos taurus) (P02769 whole entry, looked up): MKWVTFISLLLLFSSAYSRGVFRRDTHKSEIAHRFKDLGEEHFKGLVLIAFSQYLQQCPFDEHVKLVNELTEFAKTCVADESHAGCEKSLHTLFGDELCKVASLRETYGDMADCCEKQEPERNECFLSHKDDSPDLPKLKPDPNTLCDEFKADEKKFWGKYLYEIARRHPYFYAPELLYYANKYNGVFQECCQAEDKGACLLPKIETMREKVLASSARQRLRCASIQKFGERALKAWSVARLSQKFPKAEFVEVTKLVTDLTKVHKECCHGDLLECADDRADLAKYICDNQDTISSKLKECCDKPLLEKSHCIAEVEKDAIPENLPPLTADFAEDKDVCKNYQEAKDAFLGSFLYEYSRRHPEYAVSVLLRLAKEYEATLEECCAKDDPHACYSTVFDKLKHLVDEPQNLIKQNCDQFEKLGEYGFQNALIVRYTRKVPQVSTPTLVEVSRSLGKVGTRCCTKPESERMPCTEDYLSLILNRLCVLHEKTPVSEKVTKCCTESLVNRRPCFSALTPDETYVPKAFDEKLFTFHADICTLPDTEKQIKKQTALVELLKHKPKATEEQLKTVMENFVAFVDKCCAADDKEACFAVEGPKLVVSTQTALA

[2] = small-molecule microarray binders of probe aXIP, primary screen, biochemical, NeuroSMM set, 635/667 nm fluorescence (AID 1119); details: higher = more signal, called active from +8 up or from −8 down;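 further: probe is the protein aXip251-270 applied at 1 µg/mL to compound-printed slides; binding of probe to printed compounds measured as 667 nm fluorescence plus signal to noise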
[3] = small-molecule binders of probe aNOTCH3, primary screen, biochemical, small-molecule microarray, 635/667 nm fluorescence (AID 1120); details: higher = more signal;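 further: probe is a biotin-tagged antibody raised against NOTCH3 rather than NOTCH3 protein; score merges spot fluorescence near 667 nm with spot signal to noise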
[4] = small-molecule binders of probe aNOTCH2, primary screen, biochemical, small-molecule microarray, 635/667 nm fluorescence (AID 1121); details: higher = more signal;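 further: score merges feature fluorescence read at 667 nm with its signal to noise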
[5] = biological target: Carbonic anhydrase 2 (Homo sapiens) (UniProt P00918); test: CAII small-molecule binders, profiling panel, biochemical, small-molecule microarray, Alexa647-labelled CAII (AID 1122); details: CAII-A647 binding fluorescence, higher = more signal
[6] = COS7 lysate on small-molecule microarray, probe aHis, 635 nm (AID 1123); details: COS7 cell lysate, fluorescence, higher = more signal;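 further: z-score combines 667nm fluorescence intensity with signal-to-noise per printed compound spot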
[7] = compound binding in COS7 lysate, probe aLAP1, primary screen, cell lysate, small-molecule microarray (AID 1124); details: probe aLAP1, fluorescence, higher = more signal;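 further: lysate comes from COS7 cells expressing LAP1 and is applied at 0.3 µg/mL; score merges spot fluorescence near 667 nm with signal-to-noise over triplicate slides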
[8] = system: Sam68 (KHDRBS1); test: Sam68 small-molecule binders, primary screen, biochemical, small-molecule microarray, 635 nm fluorescence (AID 1125); details: small-molecule microarray binding, higher = more signal;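 further: score merges 667 nm channel intensity with signal to noise over triplicate slides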
[9] = system: Chordin-like protein 2 (CHRDL2); test: CHRDL2 small-molecule binders, primary screen, biochemical, small-molecule microarray, 635 nm fluorescence (AID 1126); details: small-molecule microarray binding, fluorescence 635 nm; higher = more signal;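 further: printed compound slides probed with Chrdl2 protein at 4 µg/mL for 1 h at 4 C; score merges 667 nm emission intensity with signal to noise over three replicate slides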
[10] = biological target: Concanavalin-A (Canavalia ensiformis) (UniProt P02866); test: ConA small-molecule binders, primary screen, artefact control for SMM control protein annotation, biochemical, small-molecule microarray, Alexa647 label, 635 nm (AID 1127); details: ConA-A647 binding fluorescence, higher = more signal;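 further: z combines 667 nm emission intensity with signal-to-noise across three replicate slides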
Chain of Concanavalin-A (Canavalia ensiformis) (P02866 whole entry, looked up): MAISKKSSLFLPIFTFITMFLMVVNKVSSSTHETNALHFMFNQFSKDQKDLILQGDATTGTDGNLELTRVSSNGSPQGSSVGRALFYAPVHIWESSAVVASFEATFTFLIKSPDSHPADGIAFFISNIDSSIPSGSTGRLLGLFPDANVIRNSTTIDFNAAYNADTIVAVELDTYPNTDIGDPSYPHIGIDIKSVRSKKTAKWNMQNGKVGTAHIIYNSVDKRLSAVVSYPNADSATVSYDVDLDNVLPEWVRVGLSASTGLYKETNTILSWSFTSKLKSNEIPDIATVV

[11] = anti-His antibody binders, primary screen, artefact control for SMM control protein annotation, biochemical, small-molecule microarray, 635 nm fluorescence (AID 1128); details: anti-His Alexa647 antibody binding, higher = more signal;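 further: score merges feature fluorescence with signal-to-noise for each printed compound spot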
[12] = system: Human papillomavirus type 1a E7 protein (residues 1-88); test: HPV1a E7 small-molecule binders, primary screen, biochemical, small-molecule microarray, residues 1-88, 635 nm (AID 1129); details: small-molecule microarray binding, fluorescence 635 nm; higher = more signal
[13] = biological target: Focal adhesion kinase 1 (Homo sapiens) (UniProt Q05397); test: small-molecule microarray binders of FAK, primary screen, biochemical, 635/667 nm fluorescence, BSA, DTT (AID 1130); details: PTK2 binding, 635 nm fluorescence, higher = more signal;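 further: composite of spot emission at 667 nm and signal to noise over triplicate slides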
Chain of Focal adhesion kinase 1 (Homo sapiens) (Q05397 whole entry, looked up): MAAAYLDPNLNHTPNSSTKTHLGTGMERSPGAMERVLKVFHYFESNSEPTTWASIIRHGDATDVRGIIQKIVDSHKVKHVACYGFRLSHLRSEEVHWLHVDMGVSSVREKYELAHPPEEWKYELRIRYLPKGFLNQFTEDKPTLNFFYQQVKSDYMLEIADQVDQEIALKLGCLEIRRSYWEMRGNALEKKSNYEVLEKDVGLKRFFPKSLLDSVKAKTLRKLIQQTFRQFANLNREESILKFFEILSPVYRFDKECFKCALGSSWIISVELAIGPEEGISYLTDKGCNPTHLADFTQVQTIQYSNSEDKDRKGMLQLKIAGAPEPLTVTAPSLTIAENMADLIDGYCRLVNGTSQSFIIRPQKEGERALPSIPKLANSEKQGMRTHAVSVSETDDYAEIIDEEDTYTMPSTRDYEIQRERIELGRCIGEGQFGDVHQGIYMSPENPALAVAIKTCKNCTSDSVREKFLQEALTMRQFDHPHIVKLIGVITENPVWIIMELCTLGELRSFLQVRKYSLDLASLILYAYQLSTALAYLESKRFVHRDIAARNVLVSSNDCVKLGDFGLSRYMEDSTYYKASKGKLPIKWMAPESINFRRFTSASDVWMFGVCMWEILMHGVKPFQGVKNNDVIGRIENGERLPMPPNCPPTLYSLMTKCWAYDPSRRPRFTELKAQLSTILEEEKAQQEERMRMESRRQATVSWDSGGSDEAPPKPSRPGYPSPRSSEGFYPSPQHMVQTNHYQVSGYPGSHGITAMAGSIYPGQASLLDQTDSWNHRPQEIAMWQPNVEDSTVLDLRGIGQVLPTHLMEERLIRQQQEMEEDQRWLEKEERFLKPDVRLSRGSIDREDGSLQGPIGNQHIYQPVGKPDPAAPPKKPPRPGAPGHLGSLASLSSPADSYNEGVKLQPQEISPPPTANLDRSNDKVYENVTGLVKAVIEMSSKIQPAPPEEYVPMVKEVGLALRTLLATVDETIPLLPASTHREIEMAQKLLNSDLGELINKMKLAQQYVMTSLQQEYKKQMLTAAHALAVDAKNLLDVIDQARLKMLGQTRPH

[14] = system: Fibrinogen (Alexa647-labelled); test: fibrinogen binders on compound microarrays, profiling panel, artefact control for SMM control-protein annotation, biochemical, small-molecule microarray, 635/667 nm fluorescence (AID 1131); details: fibrinogen-A647 binding fluorescence, higher = more signal;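 further: z-score merges 667 nm fluorescence with per-spot signal-to-noise over triplicate slides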
[15] = biological target: Follistatin (Homo sapiens) (UniProt P19883); test: follistatin binders on small-molecule microarrays, primary screen, biochemical, small-molecule microarray, 635/667 nm fluorescence (AID 1132); details: FST binding, 635 nm fluorescence, higher = more signal
Chain of Follistatin (Homo sapiens) (P19883 whole entry, looked up): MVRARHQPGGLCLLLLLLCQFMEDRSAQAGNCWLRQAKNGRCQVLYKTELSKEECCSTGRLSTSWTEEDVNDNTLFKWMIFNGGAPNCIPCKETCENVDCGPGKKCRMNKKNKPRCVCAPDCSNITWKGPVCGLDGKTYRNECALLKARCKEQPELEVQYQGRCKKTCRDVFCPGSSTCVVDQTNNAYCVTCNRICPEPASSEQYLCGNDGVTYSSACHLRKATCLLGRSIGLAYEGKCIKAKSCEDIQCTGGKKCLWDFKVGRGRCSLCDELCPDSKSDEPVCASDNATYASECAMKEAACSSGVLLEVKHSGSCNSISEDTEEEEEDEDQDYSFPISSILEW

[16] = biological target: Fibroblast growth factor 2 (Homo sapiens) (UniProt P09038); test: FGF2 binders on small-molecule microarrays, primary screen, biochemical, small-molecule microarray, 635/667 nm fluorescence (AID 1133); details: small-molecule microarray binding, FGF2, fluorescence 635/667; higher = more signal
Chain of Fibroblast growth factor 2 (Homo sapiens) (P09038 whole entry, looked up): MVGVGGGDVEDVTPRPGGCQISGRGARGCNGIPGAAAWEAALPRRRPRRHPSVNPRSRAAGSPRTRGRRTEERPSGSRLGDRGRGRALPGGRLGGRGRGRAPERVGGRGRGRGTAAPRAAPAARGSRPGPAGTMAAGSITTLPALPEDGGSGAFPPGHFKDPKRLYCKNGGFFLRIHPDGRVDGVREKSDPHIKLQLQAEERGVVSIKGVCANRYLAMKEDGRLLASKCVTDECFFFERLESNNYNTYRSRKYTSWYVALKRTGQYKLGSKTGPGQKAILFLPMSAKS

[17] = mitochondrial membrane potential change in A549 cells, profiling panel, cell-based, JC-1 fluorescence, basal, 24 h, 100 nL (AID 1138); details: higher = more signal;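 further: A549 lung adenocarcinoma cells under basal conditions with no added stimulus; test concentration not given here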
[18] = system: Lefty1; test: Lefty1 binders on small-molecule microarrays, primary screen, biochemical, small-molecule microarray, 635/667 nm fluorescence (AID 1139); details: small-molecule microarray binding, fluorescence 635/667; higher = more signal
[19] = system: wheat germ agglutinin (Triticum aestivum), Alexa647-labelled; test: wheat germ agglutinin binders on compound microarrays, profiling panel, artefact control for SMM control-protein annotation, biochemical, small-molecule microarray, 635/667 nm fluorescence (AID 1140); details: WGA-A647 binding, 635 nm fluorescence, higher = more signal;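 further: score merges 667 nm feature emission with signal to noise over triplicate slides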
[20] = biological target: Luciferin 4-monooxygenase (Photinus pyralis) (UniProt P08659); test: firefly luciferase enzyme inhibitors, primary screen, biochemical, luminescence, purified enzyme, 2006 set (AID 1141); details: SteadyGlo luminescence, 30 min, higher = more signal, called active from +8 up or from −8 down;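 further: cell-free assay with purified firefly luciferase at 100 ng per well in PBS; test concentration not given here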
Chain of Luciferin 4-monooxygenase (Photinus pyralis) (P08659 whole entry, looked up): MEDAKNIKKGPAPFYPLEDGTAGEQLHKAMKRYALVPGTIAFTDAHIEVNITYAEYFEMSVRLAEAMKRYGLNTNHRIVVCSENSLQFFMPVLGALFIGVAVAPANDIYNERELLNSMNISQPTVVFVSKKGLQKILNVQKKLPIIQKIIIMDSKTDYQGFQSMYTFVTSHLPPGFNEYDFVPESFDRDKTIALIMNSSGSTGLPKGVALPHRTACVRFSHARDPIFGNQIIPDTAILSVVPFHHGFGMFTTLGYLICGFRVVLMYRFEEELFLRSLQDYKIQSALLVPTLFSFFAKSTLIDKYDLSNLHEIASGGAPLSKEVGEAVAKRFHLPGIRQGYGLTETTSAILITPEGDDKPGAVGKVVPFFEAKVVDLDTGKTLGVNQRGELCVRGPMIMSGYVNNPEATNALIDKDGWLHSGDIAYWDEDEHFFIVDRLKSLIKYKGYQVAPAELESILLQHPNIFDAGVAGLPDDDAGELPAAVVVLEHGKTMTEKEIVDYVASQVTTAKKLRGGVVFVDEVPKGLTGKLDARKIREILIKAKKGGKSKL

Structure (SMILES) | composite z-score [1] | composite Z-score [2] | composite z-score [3] | composite z-score [4] | composite z-score [5] | composite z-score [6] | composite z-score [7] | composite z-score [8] | composite z-score [9] | composite z-score [10] | composite z-score [11] | composite z-score [12] | composite z-score [13] | composite z-score [14] | composite z-score [15] | composite z-score [16] | z-score [17] | composite z-score [18] | composite z-score [19] | z-score [20]
CC(C)c1ccc(NN2C(C(O)C3=C[C@H]4C[C@@H](C3)C4(C)C)C=CC3C(=O)N(c4ccccc4)C(=O)C32)cc1 (stereo not given in full) | 0.97 | 0.378 (inactive) | 0.333 | 0.248 | 0.662 | 2.04 | 1.09 | 1.17 | 0.4 | 1.12 | 0.57 | 1.07 | 0.0505 | 0.953 | 1.11 | 0.248 | -0.894 | 0.605 | 0.632 | -1.77 (inactive)
C=CC[C@@]1(C(=O)NCCCOC)N=C(c2ccc(OCCCO)cc2)O[C@@H]1c1ccccc1CN=[N+]=[N-] | 0.829 | 0.202 (inactive) | 0.518 | -0.108 | 0.596 | 2.61 | 0.159 | 1.29 | 0.0984 | 1.08 | 2.86 | 1.21 | 0.117 | 1.01 | 1.15 | 0.312 | 1.7 | 0.309 | 0.719 | 0.645 (inactive)
C[C@@]1([C@@H](NS(=O)(=O)c2cccc3cccnc23)c2ccc(-c3ccccc3)cc2)C[C@H]1C1CCCCC1 | 0.533 | -0.343 (inactive) | 0.314 | 0.131 | 0.549 | 2.06 | 0.165 | 0.292 | -0.214 | 0.391 | 0.431 | 1.18 | 1.14 | -0.744 | 0.247 | -0.506 | 0.00915 | -0.959 | 0.655 | 1.29 (inactive)
CC(C)(C)OC(=O)CC[C@]1(C(=O)N2CCOCC2)COC(c2ccc(OCCCO)cc2)=N1 | 0.947 | -0.124 (inactive) | -0.0387 | -0.129 | 0.853 | 2.85 | -0.494 | 0.836 | -1.17 | 0.0647 | 2.44 | 0.882 | 0.427 | 0.507 | -0.0198 | -0.225 | 1.62 | -0.692 | 0.672 | -1.06 (inactive)
C#CCN(C(=O)OC(C)(C)C)[C@H](CO)c1ccccc1 | 0.632 | 0.32 (inactive) | -0.0043 | -0.146 | 0.0604 | 0.125 | 0.183 | 0.689 | 0.105 | 0.0388 | 0.137 | 0.266 | 0.0987 | -0.0218 | -0.0032 | 0.579 | -0.766 | 0.543 | -0.174 | 0.978 (inactive)
COC(=O)[C@@]1(Cc2ccc(F)cc2)[C@H]2c3cc(C(=O)N4CCCC4)n(Cc4ccc(OC(F)(F)F)cc4)c3C[C@H]2CN1C(=O)c1ccccc1 | 0.435 | -0.328 (inactive) | 0.0026 | -0.0108 | 0.861 | 1.96 | 0.32 | -0.701 | -0.0979 | -0.484 | -0.509 | 1.05 | 0.415 | -0.276 | -0.752 | -0.685 | 0.559 | -1.69 | 0.135 | 1.38 (inactive)
C=CCC(OC(C)=O)[C@@H]1[C@@H](N(Cc2ccc(-c3ccccc3)cc2)C(=O)Cc2ccc(OC)cc2)c2cc(OCCCO)ccc2N1C(=O)c1ccc2ccccc2c1 (stereo not given in full) | 0.234 | -0.0949 (inactive) | -0.043 | -0.176 | 0.269 | 0.198 | 0.165 | 0.0843 | -0.225 | 0.134 | -0.365 | -0.168 | -0.0078 | 0.186 | 0.458 | 0.338 | 0.865 | 0.146 | 0.266 | 0.161 (inactive)
C=C(C(=O)CC[C@@H](OC(=O)c1cccnc1)c1cccc(OCCO)c1)C(C)C | -0.176 | 0.437 (inactive) | 0.0286 | -0.141 | 0.14 | -0.588 | 1.3 | -0.588 | -0.114 | 0.297 | 0.317 | -0.4 | -0.896 | 0.496 | 0.866 | 1.33 | 0.313 | 1.13 | 0.386 | -0.128 (inactive)
COC(=O)[C@@]1(Cc2ccc(F)cc2)[C@H]2c3cc(C(=O)N4CCCC4)n(C[C@H](O)CO)c3C[C@H]2CN1C(=O)c1ccccc1 | 1.13 | 0.133 (inactive) | 0.591 | 0.678 | 0.844 | 2.88 | 1.23 | 0.208 | 0.0578 | 0.779 | 1.09 | 1.09 | -0.0554 | 1.01 | -0.266 | -0.157 | 0.226 | -0.472 | 0.883 | 2.19 (inactive)
[N-]=[N+]=NCc1ccccc1[C@H]1OC(c2ccc(OCCCO)cc2)=N[C@@]1(Cc1ccccc1N=[N+]=[N-])C(=O)N1CCOCC1 | 0.939 | 0.594 (inactive) | 0.0159 | -0.0895 | 0.676 | 2.57 | -0.14 | 1.3 | -0.596 | 1.14 | 0.574 | 1.21 | 0.993 | 1.04 | 0.526 | -0.335 | 0.704 | 0.0349 | 1.07 | -2.44 (inactive)
CCCC=C(CCC)[C@@H](NC(=O)c1ccc(C(=O)OC)cc1)c1ccc(C(=O)OC)cc1 | 0.781 | 0.0466 (inactive) | 0.0847 | 0.0522 | 0.203 | 2.45 | 0.718 | 0.417 | 0.031 | 0.251 | -0.202 | 0.33 | 0.723 | 0.146 | 0.0388 | -1.47 | -0.699 | -0.799 | 0.315 | 1.3 (inactive)
